Rows were chosen to be rich in hits. Some 2.8% of all compounds tested hit in one or more screens of this group.
PAX8 inh HTS = lowers PAX8-driven luciferase in RMG-I cells; RMG-I TPO-luciferase reporter, SteadyGlo, 24 h; inhibition, % at 12.6 µM; actives 1.2% (n = 360,000); AID 652154;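 active means mean replicate inhibition at least 60% with every replicate also reaching 60%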;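 further: luciferase light reporting Pax8 driven TPO promoter activity; plate controls were median of neutral control wells for no effect and mitoxantrone controls for full effect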
TROY NFkB inh = blocks TROY-dependent signaling in reporter cells; Q293 LMP1-TROYcd NF-kB luciferase reporter, 4 h; inhibition, % at 10 µM; actives 0.98% (n = 360,000);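 active means compounds whose plate-normalised and pattern-corrected inhibition of the luciferase reporter signal at the single screening dose is 50% or more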
TWEAK Fn14 block = blocks TWEAK-Fn14 interaction in a reporter cell assay | actives 2% (n = 360,000) | inhibition, % at 10 µM | TWEAK-stimulated Fn14 reporter cells, luciferase luminescence, 8 h; in the data active means inhibition above about 50%
LGR2 antag = blocks bursicon-induced cAMP signaling via Drosophila LGR2; actives 0.35% (n = 380,000); HEK293 LGR2, CRE-luciferase, bursicon-stimulated, 4 h; AID 720647; inhibition, % at 9.99 µM;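 active means drop in luminescence signal, shown as inhibition above about 50% in the replicate tests, limit read from the data, passing the limit was not always enough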;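 further: agonist challenge used bursicon conditioned medium at about half maximal strength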
EWS-Fli inh = EWS/Fli transcriptional activity inhibition | inhibition, % at 12.6 µM | A673 NR0B1-luciferase reporter, viability-normalised | AID 651661 | actives 0.67% (n = 350,000);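 active means mean inhibition of at least 50% after viability correction, with every replicate also passing that limit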;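 further: firefly luciferase signal divided by Alamar Blue viability fluorescence both relative to DMSO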
Active calls of the source: *; · = no result given.

SMILES | PAX8 inh HTS | TROY NFkB inh | TWEAK Fn14 block | LGR2 antag | EWS-Fli inh
Cc1cc2ncc(-c3ccc(Cl)cc3)cn2n1 | -94 | -53 | -6 | -59 | -61
C[C@@H]1CCCCO[C@H](CN(C)Cc2ccc(C(F)(F)F)cc2)[C@@H](C)CN([C@@H](C)CO)C(=O)c2cc(NS(=O)(=O)c3cccs3)ccc2O1 | 89* | · | · | 20 | 10
O=C(CSc1nnc(-c2ccccc2)o1)c1ccc2c(c1)OCCO2 | · | 59* | 20 | · | ·
C[C@H](CO)N1C[C@H](C)[C@@H](CN(C)Cc2ccc(Oc3ccccc3)cc2)Oc2c(NC(=O)CCCCCC(=O)Nc3ccccc3N)cccc2C1=O | 63* | · | · | 19 | 27
CCn1cc(C(=O)NCc2ccco2)c(=O)c2cc(S(=O)(=O)N3CC(C)CC(C)C3)ccc21 (stereo not given) | 63* | 2 | 10 | · | ·
Cc1noc(C)c1S(=O)(=O)Nc1ccc2c(c1)C(=O)N([C@@H](C)CO)C[C@@H](C)[C@@H](CN(C)C(=O)NC1CCCCC1)OCCCC[C@@H](C)O2 | -18 | · | · | 6 | -1
Cc1cccc(N2CCN(C(=O)c3c(-c4ccccc4Cl)noc3C)CC2)c1C | 34 | 35 | -1 | 9 | 53*
Cc1ccc(S(=O)(=O)N(C)C[C@@H]2Oc3ccc(NS(=O)(=O)c4c(C)noc4C)cc3C(=O)N([C@H](C)CO)C[C@H]2C)cc1 | 5 | · | · | 6 | 2
CNC(=O)C[C@H]1CC[C@@H]2[C@H](COc3ccc(NS(=O)(=O)c4ccccc4C)cc3C(=O)N2C)O1 | -5 | · | · | -3 | -9
CC(C)(C)c1nnc(N/N=C/c2cc(Br)ccc2O)n(N)c1=O | 61* | -2 | 32 | 37 | ·
COc1ccccc1-n1c(-c2ccccc2)c[n+]2c1CCc1ccccc1-2 | 88* | 45 | 36 | 35 | 26
Cc1cccc(Nc2nc(N)c([N+](=O)[O-])c(N3CC(C)CC(C)C3)n2)c1 (stereo not given) | 71* | -9 | 29 | -3 | 28
C[C@H]1CN([C@@H](C)CO)C(=O)c2c(c3ccccc3n2C)-c2ccccc2CO[C@@H]1CN(C)Cc1ccc(Oc2ccccc2)cc1 | 56 | · | · | 8 | 3
Cc1nn(-c2ccccc2)c(C)c1/C=N/NC(=O)c1cc(-c2ccc(Br)s2)[nH]n1 | -2 | 13 | 69* | · | ·
C[C@@H]1CN([C@@H](C)CO)C(=O)c2cccc(NS(=O)(=O)c3cccs3)c2O[C@@H]1CN(C)S(=O)(=O)c1ccc(Cl)cc1 | 3 | · | · | -24 | 14
C[C@@H]1CN([C@@H](C)CO)C(=O)Cc2cc(NC(=O)Nc3ccc(C(F)(F)F)cc3)ccc2O[C@H]1CN(C)Cc1ccc(Cl)c(Cl)c1 | 104* | · | · | 13 | 67*
CC(C)NC(=O)NC(=O)COC(=O)CCCSc1nc2ccccc2s1 | 9 | 8 | -3 | 12 | -1
O=C1NC(Cc2ccccc2)c2nc3cc(F)ccc3c(=O)n2-c2cc3ccccc3cc21 (stereo not given) | 62* | 32 | 40 | 15 | 34
CC(=O)Oc1ccc(C(=O)Nc2ccc(S(=O)(=O)NCC3CCCO3)cc2)cc1 (stereo not given) | 4 | 51* | 42 | 10 | 3
Cc1ccc(S(=O)(=O)N(C)C[C@H]2Oc3ccc(NC(=O)Nc4ccccc4)cc3C(=O)N([C@H](C)CO)C[C@H]2C)cc1 | 11 | · | · | -7 | 7
Cc1noc(C)c1NC(=O)N(C)C[C@@H]1Oc2cc(C#CCC3CCCC3)ccc2S(=O)(=O)N([C@@H](C)CO)C[C@H]1C | 11 | · | · | -8 | 5
C[C@H]1Cn2cnc(C(=O)Nc3cccc(Cl)c3)c2C(=O)N1 | -18 | 52* | 71* | 14 | -2
C[C@H](CO)N1C[C@H](C)[C@H](CN(C)S(=O)(=O)c2ccc(F)cc2)Oc2ccc(NC(=O)c3ccncc3)cc2C1=O | -8 | · | · | 2 | 1
NC(=O)c1[nH]cnc1N=NN(CCO)Cc1ccccc1 | 74* | 5 | 3 | -12 | -7
CCCN1C[C@@H](C)[C@@H](OC)CN(C)C(=O)c2cc(NC(=O)c3ccccc3)ccc2OC[C@@H]1C | -1 | · | · | -19 | 6
SMILES | PAX8 inh HTS | TROY NFkB inh | TWEAK Fn14 block | LGR2 antag | EWS-Fli inh
NS(=O)(=O)c1ccc(CCNC(=O)CNC(=O)c2ccc(F)cc2)cc1 | -30 | 12 | 7 | -9 | 2
COc1ccc(-n2nnnc2SCC(=O)NC2CC2)cc1 | 75* | -6 | 12 | 8 | 4
O=C(CCl)N(c1ccccc1)C1CCCCC1 | 103* | 6 | 33 | 94* | 35
CCCNC(=O)N1CC(=O)N2[C@H](C1)[C@H](c1ccc(-c3ccc(C)cc3)cc1)[C@@H]2CO | 0 | · | · | -6 | -8
CCC(=O)N1C[C@@H]2[C@H](c3ccccc31)[C@H](CO)N2C(=O)Nc1ccccc1 | -12 | · | · | 2 | -3
COc1ccccc1C#Cc1ccc2c(c1)O[C@H](CN(C)Cc1cccnc1)[C@H](C)CN([C@H](C)CO)S2(=O)=O | 90* | · | · | 34 | 27
Cc1nc(Sc2nnnn2C)c2c3c(sc2n1)CCC3 | · | 23 | 78* | · | ·
Cn1c(=Nc2ccc(N3CCOCC3)cc2)ccc2ccccc21 | · | · | 72* | · | ·
CCCCOc1ccc(C(=O)CCN2CCOCC2)cc1 | 69* | -14 | 13 | -13 | -9
Cc1noc(C)c1NC(=O)N(C)C[C@H]1OCCCC[C@H](C)Oc2ccc(NC(=O)Cc3ccccc3)cc2C(=O)N([C@@H](C)CO)C[C@@H]1C | · | · | · | -3 | 0
Cc1cnc(C=NNC(N)=S)c2cccc(N)c12 | -10 | 12 | 38 | 0 | 10
CC(C)(C)c1ccc(C(=O)NC(=S)Nc2nc3c(s2)CCCC3)cc1 | -83 | 84* | 82* | 16 | -6
Cc1cc(C)cc(OCC(=O)OC/C(O)=C(\C#N)c2nc3ccccc3[nH]2)c1 | -2 | -36 | 11 | -9 | ·
COc1cc(C2CC(c3cccs3)=NN2C(=O)CCl)ccc1OC(F)F (stereo not given) | -32 | -47 | -7 | -69 | 61*
COC(=O)c1ccc(NC(=O)Nc2ccc([N+](=O)[O-])cc2)cc1 | 3 | 50* | 20 | 13 | 1
Cc1ccc(C(=O)NCCCNC(=O)c2ccco2)cc1 | 2 | -5 | 0 | 9 | -3
CN(C)CCCNC(=O)C[C@H]1C[C@H](C(=O)N2CCCCC2)[C@@]2(CCc3ccccc3)c3[nH]c4ccc(Cl)cc4c3CCN2C1=O | -5 | -6 | -81 | · | 63*
CC1CN(c2ncnc3c2cnn3-c2ccc(Cl)cc2)CC(C)O1 (stereo not given) | -170 | 55* | 50 | -42 | -54
C[C@@H]1CN([C@H](C)CO)C(=O)Cc2cc(NC(=O)C3CCCCC3)ccc2O[C@@H]1CN(C)S(=O)(=O)c1cn(C)cn1 | -3 | · | · | 4 | -3
O=C(/C=C\Nc1ccccn1)c1ccc(Cl)cc1 | · | 50 | 87* | · | ·
Cc1ccc(-c2nc(C=Nc3ccc(O)cc3)c(O)o2)cc1 | 17 | -16 | 64* | -27 | 40
O=C(Nc1ccc(N2CCN(c3ccc(O)cc3)CC2)cc1)Oc1ccccc1 | · | 20 | 18 | 2 | 8
Nc1ccccc1S(=O)(=O)NC1=NCCCCC1 | -23 | -15 | 104* | 11 | 8
CC(C1CC1)N(Cc1ccccc1)C(=O)NC(=O)c1ccccc1 (stereo not given) | 17 | 7 | -11 | 13 | -11
COC(=O)[C@@H]1[C@@H](CO)[C@@H]2Cn3c(ccc(C4=CCCC4)c3=O)[C@@H]2N1C(=O)C1CCCC1 | · | · | · | -4 | 0

High-throughput results as filed in PubChem BioAssay.
